Test results taken from PubChem BioAssay (Tox21).
“And” between values parts separate entries of the source, which are not always exact repeats. Equal values may be shown once. Results filed as inconclusive are left out. A call without a number means that no potency is given here. The source made the active and inactive calls. Calls come from the whole dose curve.

Test: qHTS assay to identify small molecule antagonists of the estrogen receptor alpha (ER-alpha) signaling pathway using the BG1 cell line (AID 743080);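 note: BG1 cells stimulated with 17beta-estradiol alongside compound; nearly all actives have a fitted effect of over 25% in size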
Settings: BG1Luc4E2 ERE-luciferase antagonist mode, luminescence; series mostly up to 70.3 µM
In short: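 Luminescence from a 4×ERE-luciferase reporter in BG1-Luc-4E2 cells served as read-out. Cells, pre-cultured 5 days in stripped-serum phenol-red-free medium, were exposed to compound with 17beta-estradiol co-stimulation for 21.5 h at 37 C.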
Potency is the fitted concentration of half-maximal effect.

SMILES	Potency
Clc1ccc(C(c2ccccc2Cl)C(Cl)(Cl)Cl)cc1 (configuration not stated)	inactive
C[C@]12CC[C@H]3[C@@H](CCC4=CC(=O)CC[C@@]43C)[C@@H]1CC[C@@H]2O	inactive
CCc1nn(C)c(C(=O)NCc2ccc(C(C)(C)C)cc2)c1Cl	0.0243 µM (active)
CC[C@H](C)[C@H]1O[C@]2(C=C[C@@H]1C)C[C@@H]1C[C@@H](C/C=C(\C)[C@@H](O[C@H]3C[C@H](OC)[C@@H](O[C@H]4C[C@H](OC)[C@@H](O)[C@H](C)O4)[C@H](C)O3)[C@@H](C)/C=C/C=C3\CO[C@@H]4[C@H](O)C(C)=C[C@@H](C(=O)O1)[C@]34O)O2	inactive
Cc1cc(SCc2sc(-c3ccc(C(F)(F)F)c(F)c3)nc2C)ccc1OCC(=O)O	inactive
O=c1ssc(Cl)c1Cl	inactive
O=S(=O)(c1ccc(Cl)cc1)c1ccc(Cl)cc1	24.6 µM (active)
Oc1cc(Cl)c(Cl)c(Cl)c1	inactive
CS(=O)(=O)c1ccc(C(=O)C2C(=O)CCCC2=O)c([N+](=O)[O-])c1	inactive
CC(C)(C)C(O)/C(=C\c1ccc(Cl)cc1Cl)n1cncn1 (configuration not stated)	74 µM (active)
CCCCCCCCCCCCBr	inactive
C1CCC2CCCCC2C1 (configuration not stated)	inactive
CC(C)C1CCC(Cc2ccc(Cl)cc2)C1(O)Cn1cncn1 (configuration not stated)	67.9 µM (active)
Clc1ccc(COC(Cn2ccnc2)c2ccc(Cl)cc2Cl)cc1 (configuration not stated)	23.7 µM (active) and 60.9 µM (active)
N#CCCC(Br)(C#N)CBr (configuration not stated)	inactive
CCOCCOC(C)=O	inactive
CCOc1cc(C(C)(C)C)ccc1C1COC(c2c(F)cccc2F)=N1 (configuration not stated)	inactive
